Here are results for 17 compounds from PubChem BioAssay AID588774 (The Scripps Research Institute Molecular Screening Center, 2011).

Activity calls are given as the source filed them.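 How the source made its calls: active means target enzyme inhibited at least 50% at a set dose, and selective over every off-target enzyme by a set factor; inactive means weaker inhibition or too little selectivity.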

Assay [1] is described as follows: pPAFAH inhibition and serine hydrolase selectivity, SAR follow-up, selectivity assay for pPAFAH inhibitor project, biochemical, gel-based, FP-Rh fluorescence, complex proteome, SAR compounds (AID 588774).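 On inhibition: 0% = DMSO-only band intensity and 100% = blank gel background.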 The settings on record: gel-based competitive ABPP, MW 30 kDa, anti-targets inhibited, at 10 µM.
The test system of the next assay is MW 30 kDa. Described as above. The settings on record: gel-based competitive ABPP, at 10 µM, stronger effect = higher value.

In assay [1], `O=C(Oc1noc2cc(Cl)ccc12)N1CCOCC1` returned an anti-target count of 3. Also, the inhibition in the assay with MW 30 kDa is 97% (inactive).

In the case of `Cc1cc(N2CCN(C(=O)n3ncc(-c4ccccc4)n3)CC2)c2ccccc2n1`, the anti-target count in assay [1] worked out at 9. For the same compound, in the assay with MW 30 kDa, the inhibition was 88% (inactive).

The compound `Cc1cc(N2CCN(C(=O)Oc3ccc(-c4ccc(Br)cc4)cc3)CC2)c2ccccc2n1` returned an anti-target count in assay [1] of 0. Further, in the assay on MW 30 kDa, the inhibition was 0% (inactive).

`Cc1cc(N2CCN(C(=O)n3ncc(-c4ccc([N+](=O)[O-])cc4)n3)CC2)c2ccccc2n1` registered an anti-target count in assay [1] of 9. Also, the inhibition in the assay on MW 30 kDa is 91% (inactive).

Consider `Cc1cc(N2CCN(C(=O)Oc3ccc(C4CCCC4)cc3)CC2)c2ccccc2n1`, for which the anti-target count in assay [1] came out at 0. Also, in the assay with MW 30 kDa, the inhibition is 0% (inactive).

On to `Cc1cc(N2CCN(C(=O)Oc3ccc(-c4ccccc4)cc3)CC2)c2ccccc2n1`, for which, in assay [1], the anti-target count came to 0. For the same compound, the inhibition in the assay on MW 30 kDa was 0% (inactive).

`Cc1cc(N2CCN(C(=O)Oc3ccc(-n4cccc4)cc3)CC2)c2ccccc2n1`: the anti-target count in assay [1] came to 0. The inhibition in the assay on MW 30 kDa was 0% (inactive).

In turn, `O=C(N1CCOCC1)n1oc2cc(Cl)ccc2c1=O` yielded an anti-target count in assay [1] of 6. In addition, the inhibition with MW 30 kDa was 78% (inactive).

Turning to `Cc1cc(N2CCN(C(=O)Oc3noc4cc(Cl)ccc34)CC2)c2ccccc2n1`, the anti-target count in assay [1] came to 4. In the assay with MW 30 kDa, the inhibition was 0% (inactive).

`COc1ccc(-c2cnn(C(=O)N3CCN(c4cc(C)nc5ccccc45)CC3)n2)cc1`: in assay [1], the anti-target count came to 8. Besides, the inhibition in the assay with MW 30 kDa is 79% (inactive).

Compound `Cc1cc(N2CCN(C(=O)n3ncc(-c4ccc(Cl)c(Cl)c4)n3)CC2)c2ccccc2n1` returned an anti-target count in assay [1] of 8. For the same compound, the inhibition with MW 30 kDa was 93% (inactive).

As for `Cc1cc(N2CCN(C(=O)Oc3ccc(C4CCCCC4)cc3)CC2)c2ccccc2n1`, in assay [1], the anti-target count is 0. In addition, the inhibition in the assay with MW 30 kDa is 0% (inactive).

In the case of `Cc1cc(N2CCN(C(=O)Oc3ccc([N+](=O)[O-])cc3)CC2)c2ccccc2n1`, the anti-target count in assay [1] worked out at 2. In addition, in the assay with MW 30 kDa, the inhibition was 0% (inactive).

As to `O=C(Oc1noc2cc(Cl)ccc12)N1CCCCC1`, the anti-target count in assay [1] is 2. Further, the inhibition with MW 30 kDa is 100% (inactive).

`Cc1cc(N2CCN(C(=O)n3oc4cc(Cl)ccc4c3=O)CC2)c2ccccc2n1`: the anti-target count in assay [1] was 3. In addition, in the assay with MW 30 kDa, the inhibition is 39% (inactive).

`Cc1cc(N2CCN(C(=O)Oc3ccc(C(F)(F)F)cc3)CC2)c2ccccc2n1` yielded an anti-target count in assay [1] of 1. For the same compound, the inhibition with MW 30 kDa was 0% (inactive).

`Cc1cc(N2CCN(C(=O)n3ncc(-c4ccc(OC(F)(F)F)cc4)n3)CC2)c2ccccc2n1` registered an anti-target count in assay [1] of 9. Besides, in the assay with MW 30 kDa, the inhibition is 100% (inactive).

What is called inhibition is the change of the read-out against control, counted positive when it falls.
